Screens as filed in PubChem BioAssay.
An excerpt weighted towards active compounds, which were near 3.1% of everything screened.
proKLK7 act – proKLK7 (human) activation, primary screen; purified proKLK7, EDANS-DABCYL substrate fluorescence; 100% is mature enzyme control, 0% vehicle; activation, % at 7 µM; 0.9% of 370,000 active; AID 652039;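 active means activation above the mean of all tested compounds plus 3 SD, computed per campaign excluding outliers beyond control limits, cut at about 13% in these data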
UHRF1 MBD2 ctr – blocks human UHRF1 binding to methylated DNA. AID 687016. inhibition, % at 4.4 µM. UHRF1 binding to methylated oligo, TR-FRET. 0.75% of 370,000 active. Q96T88; in the data active means inhibition above about 21%;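 further: UHRF1 SRA domain binding a hemimethylated CpG hairpin DNA probe; 0% = median of test compound wells and 100% = reference inhibitor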
MBD2 inh – MBD2-methylated oligo binding inhibition; AID 686964; Q9UBB5; TR-FRET, MBD2 binding to methylated oligonucleotide; inhibition, % at 4.4 µM; 0.31% of 370,000 active; in the data active means inhibition above about 13%
LEDGF integ inh – blocks HIV-1 LEDGF/p75-dependent DNA integration | 0.64% of 370,000 active | TR-FRET IN-LEDGF/p75 DNA integration, Eu/Cy5 | AID 743269 | inhibition, % at 3.7 µM;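 active means inhibition above the screen-wide mean plus 3 SD, cut at about 13% in these data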;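 further: signal is the Cy5 over europium emission ratio at 671 and 618 nm; 0% = plate median of compound wells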
Neddyl block – inhibitors of human cullin neddylation | calls only at 25 µM | TR-FRET cullin neddylation, biochemical | 0.58% of 360,000 active | AID 651699 | P61081+Q13564; in the data active means inhibition above about 36%
Target sequence (P61081 whole entry, looked up): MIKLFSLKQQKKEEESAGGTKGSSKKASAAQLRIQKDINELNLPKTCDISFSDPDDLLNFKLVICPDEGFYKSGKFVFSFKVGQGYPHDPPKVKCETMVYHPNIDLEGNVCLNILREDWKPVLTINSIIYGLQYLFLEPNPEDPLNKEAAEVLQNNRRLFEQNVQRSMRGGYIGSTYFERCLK
Target sequence (Q13564 whole entry, looked up): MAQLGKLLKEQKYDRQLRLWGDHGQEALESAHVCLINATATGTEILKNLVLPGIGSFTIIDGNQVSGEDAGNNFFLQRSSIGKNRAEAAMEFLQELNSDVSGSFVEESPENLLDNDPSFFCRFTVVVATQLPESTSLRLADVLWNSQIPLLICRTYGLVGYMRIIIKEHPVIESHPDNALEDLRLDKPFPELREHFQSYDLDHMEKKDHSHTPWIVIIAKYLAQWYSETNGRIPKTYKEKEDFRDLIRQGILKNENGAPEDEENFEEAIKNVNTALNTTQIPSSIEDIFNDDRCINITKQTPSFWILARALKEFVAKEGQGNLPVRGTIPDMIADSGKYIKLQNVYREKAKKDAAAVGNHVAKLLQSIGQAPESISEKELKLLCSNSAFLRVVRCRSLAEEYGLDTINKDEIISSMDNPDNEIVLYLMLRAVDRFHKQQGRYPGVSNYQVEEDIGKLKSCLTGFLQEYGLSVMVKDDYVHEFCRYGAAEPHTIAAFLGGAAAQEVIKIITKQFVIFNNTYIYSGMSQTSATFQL
Rin1-Abl PPI inh – blocks binding of human Rin1 to Abl; 0.4% of 360,000 active; TR-FRET Rin1/Abl binding, biochemical; inhibition, % at 7.35 µM; P00519+Q13671; in the data active means inhibition above about 5%, passing the limit was not always enough
KLK7 act conf – proKLK7 activation, confirmation; shares compounds with proKLK7 act; AID 686949; 68% of 3,200 active; purified proKLK7, EDANS-DABCYL substrate fluorescence; scaled: vehicle 0, mature enzyme 100; activation, % at 7 µM;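 active means activation, as change over the incubation, above the mean of all tested compounds plus 3 SD, cut at about 13% in these data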
EDANS-DABCYL int – optically interferes with EDANS-DABCYL signal, flagging KLK7 hits | shares compounds with proKLK7 act | EDANS-DABCYL substrate fluorescence interference, no enzyme, 4 h; solvent 0%, active enzyme control 100% | activation, % at 7 µM | 80% of 3,200 active;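 active means activation above the all-compound mean plus 3 SD, ignoring values outside control-based bounds, cut at about 4.8% in these data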;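 further: value is the 4 h activation minus the activation read at time zero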
EDANS interf – optically interferes with EDANS-DABCYL fluorescence, kallikrein-7 activator counter-screen; EDANS-DABCYL peptide fluorescence interference, no enzyme; EC50, µM; 20% of 250 active; shares compounds with proKLK7 act;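 active means compounds that raise the fluorescence signal in this interference counterscreen, with EC50 at or below 10 µM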;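 further: intact quenched peptide substrate alone read at 355 nm excitation and 520 nm emission; signal is fluorescence gain from T0 to T4 after four hours at room temperature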
Numbers without * were called inactive.

`O=C1CCCc2nc3c(cc21)C(O)Oc1ccccc1-3` (configuration not stated) gave proKLK7 act 71*, UHRF1 MBD2 ctr 1, MBD2 inh 0, LEDGF integ inh -4, Rin1-Abl PPI inh 5, KLK7 act conf 52* and EDANS-DABCYL int 65*.
`O=C(c1cccn2c(=O)c3ccccc3nc12)N1CCN(Cc2ccc3c(c2)OCO3)CC1` gave proKLK7 act 15*, UHRF1 MBD2 ctr -6, MBD2 inh -1, LEDGF integ inh 3, Rin1-Abl PPI inh -3, KLK7 act conf 22* and EDANS-DABCYL int 28*.
Nc1nc2ncccn2c1-c1ccc(F)c(F)c1 was read as proKLK7 act 22*, UHRF1 MBD2 ctr 6, MBD2 inh 3, LEDGF integ inh 2, KLK7 act conf 24*, EDANS-DABCYL int 19* and EDANS interf >70.
`CCCCC(=O)N/N=C/c1ccc(N2CCOCC2)c([N+](=O)[O-])c1` gave proKLK7 act -1, UHRF1 MBD2 ctr -10, MBD2 inh -12, LEDGF integ inh -1, Neddyl block inactive and Rin1-Abl PPI inh -7.
For CC(C)N1CCC(C)(C(=O)Nc2cccc3c2CCCC3)C1 (configuration not stated) the results were proKLK7 act 1, UHRF1 MBD2 ctr 0, MBD2 inh 5, LEDGF integ inh -3, Neddyl block inactive and Rin1-Abl PPI inh -2.
For Cc1oc(-c2ccc(F)cc2)cc1-c1nn2c(-c3ccco3)nnc2s1 the results were proKLK7 act -3, UHRF1 MBD2 ctr 0, MBD2 inh 0 and LEDGF integ inh 5.
COc1ccc(CCNC(=O)Nc2ccc3c(c2)c(=O)n(C)n3CC=C(C)C)cc1OC was read as proKLK7 act 26*, UHRF1 MBD2 ctr -4, MBD2 inh -5, LEDGF integ inh 1, Rin1-Abl PPI inh -1, KLK7 act conf 3 and EDANS-DABCYL int 5.4*.
COc1ccc(NC(=O)c2cc(=O)[nH]c3ccccc23)cc1 was read as proKLK7 act 0, UHRF1 MBD2 ctr 0, MBD2 inh -8, LEDGF integ inh 4, Neddyl block inactive and Rin1-Abl PPI inh 0.
For CC1(C)Cc2c(c(N3CCOCC3)nc3sc(-c4ccc(C(=O)O)o4)c(N)c23)CO1 the results were proKLK7 act 46*, UHRF1 MBD2 ctr -4, MBD2 inh -2, LEDGF integ inh 1, Rin1-Abl PPI inh -1, KLK7 act conf 22* and EDANS-DABCYL int 23*.
`COC(=O)c1cccc(NC(=O)c2ccccc2)c1` gave proKLK7 act -1, UHRF1 MBD2 ctr -3, MBD2 inh -4, LEDGF integ inh -5, Neddyl block inactive and Rin1-Abl PPI inh -2.
`CCc1ccc(/C(C)=N/NC(=O)c2ccc(-n3cnnn3)cc2)cc1` gave proKLK7 act 0, UHRF1 MBD2 ctr 2, MBD2 inh 8, LEDGF integ inh -7, Neddyl block inactive and Rin1-Abl PPI inh 1.
`O=C1O[C@@H](c2ccc(O)cc2)Cc2cccc(O)c21` gave proKLK7 act 49*, UHRF1 MBD2 ctr 0, MBD2 inh -1, LEDGF integ inh -3, Neddyl block active, Rin1-Abl PPI inh -3, KLK7 act conf 44* and EDANS-DABCYL int 52*.
`O=C(NN=C1CCCC1)c1cc(Cl)cc(Cl)c1O` gave proKLK7 act 18*, UHRF1 MBD2 ctr -3, MBD2 inh -2, LEDGF integ inh -3, Rin1-Abl PPI inh 5, KLK7 act conf 12 and EDANS-DABCYL int 15*.
For COc1ccc(-c2cc(=O)oc3c(C)c(O)c(CN(C)C)cc23)cc1 the results were proKLK7 act 14*, UHRF1 MBD2 ctr -5, MBD2 inh -5, LEDGF integ inh 4, Rin1-Abl PPI inh -6, KLK7 act conf -5 and EDANS-DABCYL int -7.
Screening N#C/C(=C/c1ccc(-c2ccc(S(N)(=O)=O)cc2)o1)C(=O)Nc1ccccc1 returned proKLK7 act 27*, UHRF1 MBD2 ctr 1, MBD2 inh -3, LEDGF integ inh 0, Neddyl block inactive, Rin1-Abl PPI inh -3, KLK7 act conf 16*, EDANS-DABCYL int 0 and EDANS interf inactive.
Cc1cccc(C)c1NC(=O)C(c1ccnc2ccccc12)n1c(=O)c(-c2ccccc2)nc2ccccc21 (configuration not stated) was read as proKLK7 act -10, UHRF1 MBD2 ctr 1, MBD2 inh 0, LEDGF integ inh -3 and Neddyl block inactive.
For CC(=O)Nc1ccc2c3c(cccc13)C(=O)N(c1ccccc1)C2=O the results were proKLK7 act 59*, UHRF1 MBD2 ctr -2, MBD2 inh 2, LEDGF integ inh 4, Neddyl block inactive, Rin1-Abl PPI inh -2, KLK7 act conf 65* and EDANS-DABCYL int 71*.
For Cc1cccc(C=Nc2ccccc2C(N)=O)c1 the results were proKLK7 act 13*, UHRF1 MBD2 ctr 4, MBD2 inh 2, LEDGF integ inh 3, Rin1-Abl PPI inh -3, KLK7 act conf 28*, EDANS-DABCYL int 22* and EDANS interf >69.
CCCc1cc(=O)oc2c3c(cc(OCC(=O)NCCN4CCOCC4)c12)OC(C)(C)CC3 was read as proKLK7 act 32*, UHRF1 MBD2 ctr -1, MBD2 inh -3, LEDGF integ inh 1, Rin1-Abl PPI inh 0, KLK7 act conf -11 and EDANS-DABCYL int -20.
`Cc1cc(C(=O)NNC(=O)Nc2ccccc2)no1` gave proKLK7 act 0, UHRF1 MBD2 ctr 0, MBD2 inh -2, LEDGF integ inh -1, Neddyl block inactive and Rin1-Abl PPI inh 4.
Screening Cn1c(Cc2cccs2)nnc1SCC(=O)Nc1ccc2c(c1)OCCO2 returned proKLK7 act 0, UHRF1 MBD2 ctr -2, MBD2 inh 3 and LEDGF integ inh -1.
For CCCn1c(=N)c(C(=O)NC2CCCC2)cc2c(=O)n3cccc(C)c3nc21 the results were proKLK7 act 133*, UHRF1 MBD2 ctr -2, MBD2 inh -9, LEDGF integ inh 1, Neddyl block inactive, Rin1-Abl PPI inh -3, KLK7 act conf -17 and EDANS-DABCYL int -41.
Screening Cc1ccc2sc(N(CCCN(C)C)C(=O)c3ccc(S(=O)(=O)N(C)C)cc3)nc2c1C returned proKLK7 act -1, UHRF1 MBD2 ctr 5, MBD2 inh 4, LEDGF integ inh -6, Neddyl block inactive and Rin1-Abl PPI inh 7.
